# Measurements as given in PMC7819943, “Rice protein-binding microarrays: a tool to detect cis-acting elements near promoter regions in rice”.
# Over roughly 68,000 sequences, “fluorescence intensity (a.u.)” has its median near 9,100; the highest 2% begin near 16,000. The list comes from a sample in which the highest values are over-represented; it also holds similar and randomly drawn sequences.
# Biological target: OsWRKY34 (Oryza sativa, UniProt Q0JBA9 1-250)
# Assay: protein-binding microarray (RPBM); PBS, 2% BSA, 51.3 ng/ul salmon testes DNA, 50 uM zinc acetate, 200 nM TF, 25 C, 1 h; high values mean tight binding
# Settings: protein: recombinant; tags: N-terminal polyhistidine and DsRed monomer fusion (pET32a); label: CyDye5-dUTP incorporated in the synthesized complementary strand; 3' TTTTT single-stranded linker to array surface; dsDNA, one strand shown
# Method in brief: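 The binding signal is fluorescence intensity per feature, in arbitrary units, read on an Axon 4000B scanner. Polyhistidine- and DsRed-tagged transcription factors (N-terminal fusions) from E. coli BL21-CodonPlus were purified on Ni–NTA and applied at 200 nM for 1 h at 25 °C to a double-stranded, BSA-blocked custom Agilent array in buffer with 50 µM zinc acetate.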
# Chain of OsWRKY34 (Q0JBA9 entry or part of it): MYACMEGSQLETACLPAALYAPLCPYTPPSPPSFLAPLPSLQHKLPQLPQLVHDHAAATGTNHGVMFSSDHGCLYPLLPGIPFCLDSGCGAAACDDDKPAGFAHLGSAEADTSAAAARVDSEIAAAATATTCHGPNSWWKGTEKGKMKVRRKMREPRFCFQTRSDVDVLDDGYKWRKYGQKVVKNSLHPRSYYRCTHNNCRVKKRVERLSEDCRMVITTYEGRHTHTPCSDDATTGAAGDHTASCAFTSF
row,Sequence,binding signal
1,TGTCGTCCTTCAGGCCAACTTTGTCTTCCTTTGTTTCGACCGGAGTCACCTAGTGCAG,16400 fluorescence intensity (a.u.)
2,ACATACCTCGTGCGGCCAGTCGCCTGTTACAAACTCCATTCGGAGTCACCTAGTGCAG,8270 fluorescence intensity (a.u.)
3,CATCTTACCTTACGTCCACCGCATCTCATCCTTTGCTGTTCGGAGTCACCTAGTGCAG,12200 fluorescence intensity (a.u.)
4,ATGTTTTTTTTTGGGTCGCTTTCTTTGTGTGTGTATATATCGGAGTCACCTAGTGCAG,16400 fluorescence intensity (a.u.)
5,ATCCCACCGTGGCGCCACCCTATTGGGCCCTACTCTTCAGCGGAGTCACCTAGTGCAG,8780 fluorescence intensity (a.u.)
6,GGCCTCTCAACTGACCCGTCTGCGAAATATGTTTATTTTCCGGAGTCACCTAGTGCAG,8060 fluorescence intensity (a.u.)
7,TAAGACGTTTTGACTTTTTTTTTTCCTATTTAAACCTTTTCGGAGTCACCTAGTGCAG,13500 fluorescence intensity (a.u.)
8,CTGTGGTGGTGTGCATACGGGTTGGGGTGGAGGGCTGCTCCGGAGTCACCTAGTGCAG,17900 fluorescence intensity (a.u.)
9,CAATGACCTTTTTTTTTCCTCTCTCTGTTGCTTCCGATATCGGAGTCACCTAGTGCAG,8500 fluorescence intensity (a.u.)
10,GAATCATGAGTTGGTTGGGTTGGCATTAAACTGTTTTGAGCGGAGTCACCTAGTGCAG,12100 fluorescence intensity (a.u.)
11,GGAGGCATGATGGCGGCATGGTGGAGGGTGGGGTGACGTGCGGAGTCACCTAGTGCAG,12000 fluorescence intensity (a.u.)
12,TTGAATTTTCAGTTTTCTTGTGCGTGTTTCCTTGTCATTTCGGAGTCACCTAGTGCAG,9140 fluorescence intensity (a.u.)
13,GAGGGTGGGTGCTTGCTGGCCAGACATTAAAACAATGTGTCGGAGTCACCTAGTGCAG,9670 fluorescence intensity (a.u.)
14,GATACAACCATTGCTCACATCATGGATGAACAAGATGACACGGAGTCACCTAGTGCAG,8160 fluorescence intensity (a.u.)
15,CTGAACATGTTGTTCAGTTGGCCTCGTTTTCTCACCTTTGCGGAGTCACCTAGTGCAG,9320 fluorescence intensity (a.u.)
16,GCAACCTCAGGATGCTCCACGAGCTTTCTCTTAGCTACAACGGAGTCACCTAGTGCAG,17000 fluorescence intensity (a.u.)
17,CCGCCGCTACTCTCCATCATTTCAGTTTTCTCTCGAGTCACGGAGTCACCTAGTGCAG,10200 fluorescence intensity (a.u.)
18,CACTAGTTTTAGTTACTAACTTATGGCTCTTGTGCTATCACGGAGTCACCTAGTGCAG,8070 fluorescence intensity (a.u.)
19,TCGTTTTTCTCTTTAGTGTGTGTGTGTTGCGTTTTTGCAACGGAGTCACCTAGTGCAG,10300 fluorescence intensity (a.u.)
20,GAGGGGAGGAAGAAGAGGTGGGTGAGAATGACACGTGGGGCGGAGTCACCTAGTGCAG,10600 fluorescence intensity (a.u.)

row,Sequence,binding signal
1,GAAGGGTGGGAGGGGAAGGGGAGGACGAGCGGGCGGACGGCGGAGTCACCTAGTGCAG,11500 fluorescence intensity (a.u.)
2,TTCTGAATGTGATTGAATTAATTGGACTTGCGTTGACCTTCGGAGTCACCTAGTGCAG,11700 fluorescence intensity (a.u.)
3,GAAATACTCCAATGGGTTAACTTAGGGTCGGGAAGGGGAGCGGAGTCACCTAGTGCAG,10100 fluorescence intensity (a.u.)
4,CACACACACCCTGTCGAGCGAATATGCATGTCTTCTCAAGCGGAGTCACCTAGTGCAG,8960 fluorescence intensity (a.u.)
5,TTTGTGTTGTCTAGACATTTTTTTCTATTTTTCACCTATTCGGAGTCACCTAGTGCAG,9190 fluorescence intensity (a.u.)
6,CCCGGCGTCCTCCTGCTTCCCACCGCATCGTCGCTCGCCGCGGAGTCACCTAGTGCAG,8120 fluorescence intensity (a.u.)
7,TTTCATCGTTTAGTGTCTTACTCCCTTTCCGATGGTCAACCGGAGTCACCTAGTGCAG,9340 fluorescence intensity (a.u.)
8,GGCGGGGCGGCGGAGGTGGTGGTGGGGAGGGCGAGAGATGCGGAGTCACCTAGTGCAG,23400 fluorescence intensity (a.u.)
9,GGGGTGGGGTTGGCGGCGACGCGGGCGAGGCCGAGGAGGACGGAGTCACCTAGTGCAG,13400 fluorescence intensity (a.u.)
10,ACACCATTGACTTTTTAATATGTGTTTGACCATTCGTCTTCGGAGTCACCTAGTGCAG,19200 fluorescence intensity (a.u.)
11,TCGTCCGCTGCAGCCGCTCGCTAGCTAGTAGCTATAGCTACGGAGTCACCTAGTGCAG,8160 fluorescence intensity (a.u.)
12,TTCTTTTGTTGTGTGGGTGTATGTTTTGGTTATGTGCATTCGGAGTCACCTAGTGCAG,8810 fluorescence intensity (a.u.)
13,TGTGGATGGCGTGGATAAGTTGACAGTTGAAAATACAAAACGGAGTCACCTAGTGCAG,9130 fluorescence intensity (a.u.)
14,TAAATGTTTAACGTTGTTGACTTTTTTAAACATGTTTGACCGGAGTCACCTAGTGCAG,13500 fluorescence intensity (a.u.)
15,CATCGAGTAGCCGCCGCCGCCACCTGGTGCTCGTGACGCCCGGAGTCACCTAGTGCAG,8670 fluorescence intensity (a.u.)
16,AGGATTTTTTTTTTGTCAACGTATTTCTATTACCTGCTGTCGGAGTCACCTAGTGCAG,9630 fluorescence intensity (a.u.)
17,CCCTCTCTCTATTTAAGCAAGCACATTCTCCTCTTCTTCTCGGAGTCACCTAGTGCAG,8240 fluorescence intensity (a.u.)
18,CGCCGTTGACTTTTTGTTTAACGTTTGACCATTTGTCTTACGGAGTCACCTAGTGCAG,24400 fluorescence intensity (a.u.)
19,CCATCGCTGTCGCCAATTTATATTCTTTCTTAATCTCGACCGGAGTCACCTAGTGCAG,9220 fluorescence intensity (a.u.)
